Here are results for 13 compounds from PubChem BioAssay (NCI).

“And” between values parts separate entries of the source, which are not always exact repeats. Identical values can stand only once. About 83,000 compounds went through this panel and 20% of them were active in at least one assay; those are over-represented in the sample as a whole.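 96-well plates, one dose, 48 hours. Percent growth reported; active if below 10.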 A number with no mark means an inactive call. The source made the active and inactive calls.

For the assay, the system named is HCC-2998 colon. The assay is described as follows: NCI-60 one-dose screen, 48 h (100 = growth as untreated, 0 = no growth, -100 = all killed). The conditions noted are these: 10 µM unless noted.
In the case of `O=C(CSc1nnc(-c2ccc(-c3nc4ccc(Cl)cc4[nH]3)cc2)o1)Nc1ccc(Cl)cc1`, the growth is 67%. In the case of `COc1ccc(-n2c(NC(=O)N3CCN(C)CC3)c(C#N)c3ccccc32)cc1`, the growth was 89%. As to `N#Cc1c(NC(=O)N2CCOCC2)n(-c2ccc(OC(F)(F)F)cc2)c2cc(F)ccc12`, the growth was 110%. To `COc1ccc(-c2nc3ccccc3n2CC(=O)N=Nc2c(O)[nH]c3ccc(Br)cc23)cc1` belongs 108%; to `O=C1Nc2ccccc2/C1=C/C(=O)c1cc2ccccc2oc1=O`, 140%; to `COc1sc(/C=N/NC(=O)c2[nH]c3ccc(Br)cc3c2-c2ccccc2)cc1Br`, 8.54% (active). Then `CSc1ccc(OCc2nc3ccccc3n2-c2cccc(NS(C)(=O)=O)c2)cc1`, with 122% and 112%; and `O=C(NNC(=O)c1ccc(OCc2nc3ccc(Cl)cc3[nH]2)cc1)Nc1ccc(Cl)c(Cl)c1`, with 70.1%; and `COc1cc(C2CC(c3ccc(F)cc3)=Nc3c(N)nc(N)nc3N2)ccc1Oc1nc(Nc2ccc(F)cc2)nc(N(C)C)n1` (stereo not drawn), with 29.1%. With `NC1(c2ccc(-c3ccc4ncnc(NCc5ccccc5)c4c3)cn2)COC1`, the growth is 117% and 113%.

In the case of `C#CCN(C)CCCOc1ccc(N(CC)C(=O)c2cc(C(C)C)c(O)cc2O)cc1Cl`, the growth is -78.2% (active). Turning to `C#CCCCNCCNc1ccnc2cc(Cl)ccc12`, the growth is 62%.

Turning to `COc1cc(CNC(=O)C[C@H](C)CCC=C(C)C)ccc1OCc1cn(-c2ccccc2F)nn1`, the growth was 101%.
